Screening results as filed in PubChem BioAssay.
Rows were chosen to be rich in hits. Some 3.2% of all compounds tested hit in one or more screens of this group.
TexasRed fluor = Total Fluorescence Counterscreen for Inhibitors of the Interaction of Thyroid Hormone Receptor and Steroid Receptor Coregulator 2. TRb/SRC2 Texas Red total fluorescence interference. Potency, µM (series often up to 106 µM). 280,000 compounds, 0.29% hits; active = well fitted curve in either direction with a large enough effect; inconclusive = small, poorly fitted or top-dose-only effect
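Human TRβ ligand-binding domain (0.6 uM) and Texas Red SRC2 peptide (20 nM) in Tris buffer with 1 uM T3 and 5% DMSO were incubated with pinned compound for 5 hr at ambient temperature. Total fluorescence was computed as S + 2P (555/632 nm).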
TRb-SRC2 inh = qHTS for Inhibitors of the Interaction of Thyroid Hormone Receptor and Steroid Receptor Coregulator 2 | TRbeta-SRC2 peptide binding, fluorescence polarization; receptor liganded with 1 µM T3 | Potency, µM (doses to about 106 µM), most hits filed as inhibitors | 280,000 compounds, 0.065% hits | AID 1469, 2008; note: nearly all actives have a fitted effect of over 50% in size
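Each compound concentration gave % activity, normalized to unbound and bound Texas Red SRC2 controls, from polarization read after 5 hr ambient incubation with T3-loaded human TRb LBD.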
Tau FP inhib = qHTS for Inhibitors of Tau Fibril Formation, Fluorescence Polarization; Microtubule-associated protein tau (Homo sapiens), P10636; K18 P301L tau heparin fibrillization, Alexa594 FP, 6 h; Potency, µM (top dose mostly 57.7 µM), most hits filed as inhibitors; 280,000 compounds, 0.39% hits; AID 1468, 2008; note: nearly all actives have a fitted effect of over 55% in size
Target sequence (P10636 561-689 P618L limits assumed): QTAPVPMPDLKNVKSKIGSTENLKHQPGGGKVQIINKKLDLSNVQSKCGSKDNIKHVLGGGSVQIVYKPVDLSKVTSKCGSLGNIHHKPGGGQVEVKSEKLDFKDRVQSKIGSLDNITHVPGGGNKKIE
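Recombinant K18 P301L […], labeled with Alexa 594 at 0.24 uM over 15 uM unlabeled; heparin inducer 20 uM final; 37 C, 6 hr; FP endpoint.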
Tau ThT inhib = qHTS for Inhibitors of Tau Fibril Formation, Thioflavin T Binding. 270,000 compounds, 2.1% hits. Microtubule-associated protein tau (Homo sapiens), P10636. AID 1460, 2008. Potency, µM (top dose mostly 57.4 µM), hits mostly inhibitors. recombinant tau K18 P301L, heparin-induced fibrillization, ThT fluorescence; note: nearly all actives have a fitted effect of over 55% in size
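Heparin-induced (20 uM) aggregation of recombinant human K18 P301L tau, 15 uM unlabeled with 0.24 uM labeled, pH 7 acetate buffer, 6 hr at 37 C with compound. Fibrils quantified by 30 uM ThT fluorescence after 1 hr ambient incubation.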
Tau fluor counter = Counterscreen qHTS for Inhibitors of Tau Fibril Formation, Fluorescence Polarization; tau K18 P301L Alexa594 fluorescence, heparin fibrillization; Potency, µM (doses to about 57.7 µM); 280,000 compounds, 0.93% hits; note: nearly all actives have a fitted effect of over 55% in size
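Human tau K18 P301L (15 uM unlabeled, 0.24 uM Alexa 594-labeled) in 100 mM sodium acetate pH 7 with 20 uM heparin, 6 hr at 37 C. ThT 30 uM added, 1 hr ambient; Alexa 594 FP and total fluorescence read at 555/632 nm.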
RGS12 GoLoco inh = qHTS Assay for Inhibitors of RGS12 GoLoco Motif Activity (Red Fluorophore) | Potency, µM (top dose mostly 61.6 µM), usual class: inhibitors | Guanine nucleotide-binding protein G(i) subunit alpha-1 (Homo sapiens), P63096 | 230,000 compounds, 0.44% hits | Gai1:RGS12 GoLoco peptide FP, rhodamine, 10 min; active = well fitted inhibition curve with a large enough effect, not every such curve was filed as active; inactive = no such curve, though single readings can be large or run the other way; note: nearly all actives have a fitted effect of over 30% in size
Target sequence (P63096 whole entry, looked up): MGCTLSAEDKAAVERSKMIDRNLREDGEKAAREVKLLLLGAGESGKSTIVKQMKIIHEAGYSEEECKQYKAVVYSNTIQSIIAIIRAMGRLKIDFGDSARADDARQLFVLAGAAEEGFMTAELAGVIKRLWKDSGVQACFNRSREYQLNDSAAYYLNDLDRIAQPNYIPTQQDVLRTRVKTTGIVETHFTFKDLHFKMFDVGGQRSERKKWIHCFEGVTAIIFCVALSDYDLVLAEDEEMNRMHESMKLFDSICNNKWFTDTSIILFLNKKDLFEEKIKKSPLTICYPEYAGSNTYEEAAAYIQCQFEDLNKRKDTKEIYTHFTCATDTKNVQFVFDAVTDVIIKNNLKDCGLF
Numbers stand for hits; ! = a repeat was not active; [ ] = another dose, or the depositor's remark. Unless noted, calls come from the whole dose curve; as a rule, active = well fitted curve in the direction sought with a large enough effect; inconclusive = small, poorly fitted or top-dose-only effect, or another doubt; inactive = no such curve, though single readings can be large; an effect the other way counts as inactive or inconclusive.

`O=C(/C=C/c1ccco1)Nc1sc2c(c1C(=O)O)CCC2` gave TexasRed fluor inactive, TRb-SRC2 inh inactive, Tau FP inhib inactive, Tau ThT inhib inconclusive, Tau fluor counter inactive and RGS12 GoLoco inh inactive.
`Cc1ccc2c(c1)N=C(c1ccccc1)CC(C(Cl)Cl)=N2` gave TexasRed fluor inactive, TRb-SRC2 inh inactive, Tau FP inhib inconclusive, Tau ThT inhib 16µM, Tau fluor counter inconclusive and RGS12 GoLoco inh inactive.
`Nc1ccc2ncccc2c1` gave TexasRed fluor inactive, TRb-SRC2 inh inactive, Tau FP inhib inconclusive, Tau ThT inhib 16µM, Tau fluor counter inactive and RGS12 GoLoco inh inactive.
O=C(Nc1nc2ccc([N+](=O)[O-])cc2s1)c1ccco1 was read as TexasRed fluor inactive, TRb-SRC2 inh inactive, Tau FP inhib inactive, Tau ThT inhib inactive, Tau fluor counter inactive and RGS12 GoLoco inh inactive.
O=C(Nc1ccc(F)cc1)Nc1csc2ccccc12 was read as TexasRed fluor inactive, TRb-SRC2 inh inactive, Tau FP inhib inactive, Tau fluor counter 8.9µM[quencher] and RGS12 GoLoco inh inactive.
Screening Cc1ccc(/C=C/c2onc(C)c2S(=O)(=O)N2CCC(C(=O)N3CCC(N(C)C(C)C)CC3)CC2)cc1 returned TexasRed fluor inactive, TRb-SRC2 inh inactive, Tau FP inhib inactive, Tau ThT inhib inactive and Tau fluor counter inactive.
COc1ccccc1C1CCN(C(=O)c2cccs2)CC1 was read as TexasRed fluor inactive, TRb-SRC2 inh inactive, Tau FP inhib inactive, Tau ThT inhib inactive, Tau fluor counter inactive and RGS12 GoLoco inh inactive.
N#CC1=C(N)OC2=C(C(=O)CCC2)[C@]12C(=O)N(CC(N)=O)c1ccccc12 was read as TexasRed fluor inactive, TRb-SRC2 inh inactive, Tau FP inhib inactive, Tau ThT inhib inactive and Tau fluor counter inactive.
Screening Cc1[nH][nH]c(=O)c1C(c1ccc(-c2ccc(F)cc2)o1)c1c(C)[nH][nH]c1=O returned TexasRed fluor inactive, TRb-SRC2 inh inconclusive, Tau FP inhib inconclusive, Tau ThT inhib 7.9µM, Tau fluor counter inactive and RGS12 GoLoco inh inactive.
`CC(C)(C)OC(=O)NS(=O)(=O)Nc1ccccc1Br` gave TexasRed fluor inactive and TRb-SRC2 inh inactive.
For O=C1C(Nc2ccccc2)=C/C(=N/S(=O)(=O)c2cccs2)c2ccccc21 the results were TexasRed fluor inactive, TRb-SRC2 inh inactive, Tau FP inhib inconclusive, Tau ThT inhib 3.5µM, Tau fluor counter 8.9µM[quencher] and RGS12 GoLoco inh inactive.
CCN1C(C)=C(C(=O)OC)C(c2ccccc2)N2C(=O)[C@](O)(C(=O)OC)CC(C#N)=C12 (stereo partly specified) was read as TexasRed fluor inactive[11.2 µM], TRb-SRC2 inh inactive[11.2 µM], Tau FP inhib inactive[11.6 µM], Tau ThT inhib inactive[11.5 µM] and Tau fluor counter inactive[11.6 µM].
O=C(/C=C/c1ccc(I)cc1)c1ccc(B(O)O)cc1 was read as TexasRed fluor inactive and TRb-SRC2 inh inactive.
For O=C(CCNc1ccc(Br)cc1)c1cccc([N+](=O)[O-])c1 the results were TexasRed fluor inactive, TRb-SRC2 inh inactive, Tau FP inhib inconclusive, Tau ThT inhib inconclusive, Tau fluor counter 28µM[quencher] and RGS12 GoLoco inh inactive.
COc1ccc(-c2[nH]c(-c3cccc(OC)c3)nc2SCC(=O)NC2CCCC2)cc1 was read as TexasRed fluor inactive, TRb-SRC2 inh inactive, Tau FP inhib inconclusive, Tau ThT inhib inconclusive, Tau fluor counter 13µM![quencher] and RGS12 GoLoco inh inactive.
`O=C(Cc1ccccc1Cl)NC1(O)C(=O)c2ccccc2C1=O` gave TexasRed fluor inactive, TRb-SRC2 inh inactive, Tau FP inhib inconclusive, Tau ThT inhib 2.8µM, Tau fluor counter inactive and RGS12 GoLoco inh inactive.
Screening CC1=NN(c2ccc(C(=O)OC(C)C)cc2)C(=O)/C1=C\C=C\c1ccco1 returned TexasRed fluor inactive, TRb-SRC2 inh inactive, Tau FP inhib inactive, Tau ThT inhib inactive, Tau fluor counter inactive and RGS12 GoLoco inh inactive.
Screening O=C(COc1ccccc1[N+](=O)[O-])N/N=C/c1ccc(O)c([N+](=O)[O-])c1 returned TexasRed fluor inactive, TRb-SRC2 inh inactive, Tau FP inhib inactive, Tau ThT inhib inconclusive, Tau fluor counter inactive and RGS12 GoLoco inh inactive.
Screening Cc1ccc(NC2=C/C(=N/S(=O)(=O)c3cccs3)c3ccccc3C2=O)cc1 returned TexasRed fluor inactive, TRb-SRC2 inh inactive, Tau FP inhib inactive, Tau ThT inhib inconclusive, Tau fluor counter 8.9µM[quencher] and RGS12 GoLoco inh inactive.
COCC#Cc1ccc(C2C(C)CCC3C(=O)N4C(CCC(C)C4c4ccc(C#CCOC)cc4)C(=O)N32)cc1 (stereo unspecified) was read as TexasRed fluor inactive[11.2 µM], TRb-SRC2 inh inactive[11.2 µM], Tau FP inhib inactive[11.6 µM], Tau ThT inhib inactive[11.5 µM] and Tau fluor counter inactive[11.6 µM].
CCCCCCC(=O)Nc1nc(C)c(-c2csc(Nc3ccccc3OC)n2)s1 was read as TexasRed fluor inactive, TRb-SRC2 inh inactive, Tau FP inhib inactive, Tau ThT inhib inconclusive, Tau fluor counter 14µM[quencher] and RGS12 GoLoco inh inactive.
`COc1ccc(CC(=O)Nc2ccc3nc(Nc4cccc(Cl)c4)cc(C)c3c2)cc1` gave TexasRed fluor inactive, TRb-SRC2 inh inactive, Tau FP inhib inconclusive, Tau ThT inhib inconclusive and Tau fluor counter 4.47µM[quencher].
`O=C(Nc1ccc(Cl)cc1)c1cnn2c1NC(c1ccccc1)=CC2c1ccccc1` (stereo unspecified) gave TexasRed fluor inactive, TRb-SRC2 inh inactive, Tau FP inhib inconclusive, Tau ThT inhib inconclusive and Tau fluor counter 10µM[quencher].
For COc1ccc(NCC(=O)N/N=C/c2cc([N+](=O)[O-])ccc2N2CCCC2)cc1 the results were TexasRed fluor inactive, TRb-SRC2 inh inactive, Tau FP inhib inactive, Tau ThT inhib 11µM, Tau fluor counter inconclusive and RGS12 GoLoco inh inactive.
For COc1ccc(Nc2cc(C)c3c(O)cccc3n2)cc1 the results were TexasRed fluor inactive, TRb-SRC2 inh inactive, Tau FP inhib inconclusive, Tau fluor counter inconclusive and RGS12 GoLoco inh inactive.
Cc1ccc(NC(=O)c2sc3nc(-c4cccs4)ccc3c2N)cc1F was read as TexasRed fluor inactive, TRb-SRC2 inh inactive, Tau FP inhib inactive, Tau ThT inhib inconclusive and Tau fluor counter inconclusive.
For COC(=O)C1=C(C(=O)OC)SC2(S1)C(C(=O)OC)=C(C(=O)OC)SC1=C2c2cccc(C)c2NC1(C)C the results were TexasRed fluor inactive, TRb-SRC2 inh inactive, Tau FP inhib inconclusive, Tau ThT inhib 14µM, Tau fluor counter inconclusive and RGS12 GoLoco inh inactive.
Cc1[nH]c2ccccc2c1N=Nc1ccc(F)cc1 was read as TexasRed fluor inactive, TRb-SRC2 inh inactive, Tau FP inhib inactive, Tau ThT inhib 13µM, Tau fluor counter 14µM[quencher] and RGS12 GoLoco inh inactive.
